FadD28 FP inh: inhibitors of Mycobacterium tuberculosis FadD28 bisubstrate binding | FadD28 bisubstrate probe binding, fluorescence polarization | inhibition, % at 12.5 µM | actives 0.22% (n = 360,000) | AID 588549; in the data active = inhibition above about 8.5%, passing the limit was not always enough
GDH-TPI counter-1: counter-screen for M. tuberculosis FBA inhibitors: GDH-TPI coupled enzymes; actives 1.2% (n = 360,000); inhibition, % at 4.8 µM; GDH-TPI coupled enzyme counterscreen, NADH absorbance; in the data active = inhibition above about 30%
Mtb hypoxia rep: reduces hypoxia-regulated biosensor signal in M. tuberculosis | actives 0.1% (n = 300,000) | M. tuberculosis hypoxia-regulated fluorescent reporter, fluorescence | fluorescence inhibition, % (no concentration beside the values); in the data active = fluorescence inhibition mostly above about 23%, no sharp cut-off; inactive = mostly below about 17%
BioA inh: blocks M. tuberculosis BioA enzyme activity; purified M. tuberculosis BioA enzyme, plate reader; inhibition, % at 9.99 µM; AID 602481; actives 0.096% (n = 360,000); in the data active = inhibition above about 40%
FBA Mtb inh: inhibitors of M. tuberculosis fructose-bisphosphate aldolase | P9WQA3 | purified M. tuberculosis FBA, fluorescence read-out | inhibition, % at 1 µM | actives 2.3% (n = 360,000)
Target sequence (P9WQA3 whole entry, looked up): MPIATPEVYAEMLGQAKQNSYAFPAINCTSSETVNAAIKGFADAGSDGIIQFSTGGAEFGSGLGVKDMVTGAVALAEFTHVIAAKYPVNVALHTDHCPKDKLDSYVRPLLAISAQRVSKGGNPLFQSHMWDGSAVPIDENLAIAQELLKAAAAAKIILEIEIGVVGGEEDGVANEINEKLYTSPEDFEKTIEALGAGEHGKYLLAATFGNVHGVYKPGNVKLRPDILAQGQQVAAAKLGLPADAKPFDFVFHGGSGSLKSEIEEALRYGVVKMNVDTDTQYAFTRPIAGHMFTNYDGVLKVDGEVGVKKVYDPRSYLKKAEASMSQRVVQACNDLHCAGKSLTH
Mtb FBA confirm: Mtb FBA inhibition, confirmed. actives 78% (n = 5,600). purified M. tuberculosis FBA, fluorescence read-out. inhibition, % at 1 µM. shares compounds with FBA Mtb inh
GDH-TPI counter-2: counter-screen for M. tuberculosis FBA inhibitors: GDH-TPI coupled enzyme inhibition. AID 652141. shares compounds with FBA Mtb inh. GDH-TPI coupled enzyme counterscreen, fluorescence. actives 81% (n = 5,600). inhibition, % at 1 µM; in the data active = inhibition above about 10%
GDH-TPI dose: GDH-TPI dose response counter-screen for Mtb FBA | GDH-TPI coupled enzyme assay, fluorescence, artifact counterscreen | actives 79% (n = 170) | AID 652145 | IC50, µM | shares compounds with FBA Mtb inh; call rule not given here
A number is an active result; ! = not active in a repeat. Shown are actives, neighbours in structure and some others; about 2.9% of the full set was active somewhere. Cut-off read from the data, not from the text of the source, unless noted: active = inhibition above about 27%; inactive = the rest.

Screening O=C1CCCC2=C1C(c1ccco1)Nc1ccc3ccccc3c12 (stereo not drawn) returned FadD28 FP inh inactive, GDH-TPI counter-1 inactive, BioA inh inactive, FBA Mtb inh 95.1, Mtb FBA confirm 109.9 and GDH-TPI counter-2 76.5.
For CCOc1cc(/C=N/N=C2/NC(=O)C(CC(=O)O)S2)ccc1OS(=O)(=O)c1ccc(C)cc1 (stereo not drawn) the results were FadD28 FP inh inactive, GDH-TPI counter-1 inactive and FBA Mtb inh inactive.
CCCc1cc(=O)n2c([nH]c3ccccc32)c1C#N was read as FadD28 FP inh inactive, GDH-TPI counter-1 inactive, Mtb hypoxia rep inactive, BioA inh inactive, FBA Mtb inh 54, Mtb FBA confirm active and GDH-TPI counter-2 195.
For CCc1ccc2oc(-c3cccc(N)c3)nc2c1 the results were FadD28 FP inh inactive, GDH-TPI counter-1 inactive, Mtb hypoxia rep inactive, BioA inh inactive, FBA Mtb inh 63, Mtb FBA confirm 127 and GDH-TPI counter-2 104.
CC1=CC=CC2=NC(=O)CC(C)(C(=O)O)N12 (stereo not drawn) was read as FadD28 FP inh inactive, GDH-TPI counter-1 inactive, Mtb hypoxia rep inactive, BioA inh inactive, FBA Mtb inh 103, Mtb FBA confirm inactive and GDH-TPI counter-2 14.
For CN(C)CCCNC(=O)C[C@@H]1CC[C@@H]2[C@@H](COc3ccc(NC(=O)c4ccc5c(c4)OCO5)cc3C(=O)N2C)O1 the results were BioA inh inactive.
`c1ccc(CSc2nnc(-c3ccco3)n2Cc2ccco2)cc1` gave FadD28 FP inh inactive, GDH-TPI counter-1 inactive, Mtb hypoxia rep inactive, BioA inh inactive and FBA Mtb inh inactive.
Screening CCCNC(=O)c1c(N)n(-c2cccc(OC)c2)c2nc3ccccc3nc12 returned FadD28 FP inh inactive, GDH-TPI counter-1 inactive, Mtb hypoxia rep inactive, BioA inh inactive, FBA Mtb inh 68, Mtb FBA confirm inactive and GDH-TPI counter-2 inactive.
CSc1nnc(-c2ccc(S(=O)(=O)N3CCOCC3)cc2)n1C was read as FadD28 FP inh inactive, GDH-TPI counter-1 inactive, Mtb hypoxia rep inactive, BioA inh inactive and FBA Mtb inh inactive.
Screening C[C@H]1CN([C@@H](C)CO)C(=O)c2c(c3ccccc3n2C)-c2ccccc2CO[C@@H]1CN(C)S(=O)(=O)c1cccs1 returned BioA inh inactive.
Screening Cc1cc(=O)oc2cc(OC(C)C)ccc12 returned FadD28 FP inh inactive, GDH-TPI counter-1 inactive, Mtb hypoxia rep inactive, BioA inh inactive, FBA Mtb inh 73.1, Mtb FBA confirm active and GDH-TPI counter-2 178.1.
CC(=NNC(=O)c1nn(C)cc1Cl)c1ccncc1 was read as Mtb hypoxia rep inactive.
CCN(CC)c1ccc2cc(C(C)=O)c(=O)oc2c1 was read as FadD28 FP inh inactive, GDH-TPI counter-1 inactive, BioA inh inactive and FBA Mtb inh inactive.
CC(=O)c1ccc(/C=C/c2nc3ccccc3n2C)o1 was read as FadD28 FP inh inactive, GDH-TPI counter-1 inactive, Mtb hypoxia rep inactive, BioA inh inactive, FBA Mtb inh 46, Mtb FBA confirm inactive and GDH-TPI counter-2 17.
For CCCCN(CC)CCNC(=O)c1cc2c(-c3ccc(Cl)cc3)nn(C)c2s1 the results were FadD28 FP inh inactive, GDH-TPI counter-1 inactive, BioA inh inactive, FBA Mtb inh 77.1, Mtb FBA confirm inactive and GDH-TPI counter-2 inactive.
O=C(NN=C1CCCC1)c1cc(Cl)cc(Cl)c1O was read as FadD28 FP inh 20, GDH-TPI counter-1 inactive, Mtb hypoxia rep inactive, BioA inh inactive, FBA Mtb inh 41, Mtb FBA confirm 70 and GDH-TPI counter-2 61.
For CCc1ccc(-c2cc(C(=O)NN3CCOCC3)c3ccccc3n2)s1 the results were FadD28 FP inh inactive, GDH-TPI counter-1 inactive, Mtb hypoxia rep inactive, FBA Mtb inh 89, Mtb FBA confirm 44 and GDH-TPI counter-2 35.
Screening N#Cc1c(NCCCO)nc(NCc2ccccc2)c2c1CCN(Cc1ccccc1)C2 returned FadD28 FP inh inactive, GDH-TPI counter-1 inactive, FBA Mtb inh 32, Mtb FBA confirm 116 and GDH-TPI counter-2 108.
For COCCCNC(=O)/C(C#N)=C/c1c(N2CCN(c3ccccc3)CC2)nc2ccccn2c1=O the results were FadD28 FP inh inactive, GDH-TPI counter-1 inactive, Mtb hypoxia rep inactive, BioA inh inactive, FBA Mtb inh 91, Mtb FBA confirm 112 and GDH-TPI counter-2 121.
Brc1ccc(-c2nnc(-c3ccco3)o2)cc1 was read as FadD28 FP inh inactive, GDH-TPI counter-1 inactive, Mtb hypoxia rep inactive, FBA Mtb inh 60, Mtb FBA confirm 149 and GDH-TPI counter-2 145.
CCOCCCNC(=S)NCCNc1nc2ccc(C)cc2cc1C#N was read as FadD28 FP inh inactive, GDH-TPI counter-1 inactive, Mtb hypoxia rep inactive and FBA Mtb inh inactive.
For O=[N+]([O-])c1ccc(C=Nn2c(CO)nc3ccccc32)s1 the results were Mtb hypoxia rep inactive.
COCCNC(=O)CCc1c(C)nc2c(c(C)nn2-c2ccc(C)cc2)c1C was read as FadD28 FP inh inactive, GDH-TPI counter-1 inactive, Mtb hypoxia rep inactive, BioA inh inactive, FBA Mtb inh 54.6, Mtb FBA confirm 63.0 and GDH-TPI counter-2 48.8.
For CCN(C(=O)COC(=O)c1cc(-c2cccs2)nc2ccccc12)C1CCS(=O)(=O)C1 (stereo not drawn) the results were FadD28 FP inh inactive, GDH-TPI counter-1 inactive, Mtb hypoxia rep inactive, FBA Mtb inh 72, Mtb FBA confirm 45 and GDH-TPI counter-2 45.
COc1cc(C)cc2oc(=O)c(CC(=O)N3C[C@H]4C[C@@H](C3)c3cccc(=O)n3C4)c(C)c12 was read as FadD28 FP inh inactive, GDH-TPI counter-1 inactive, BioA inh inactive, FBA Mtb inh 80.6, Mtb FBA confirm 139.0 and GDH-TPI counter-2 123.6.
For Cc1cc(C)c(COCc2cc(C=NO)c(C)cc2C)cc1C=NO the results were Mtb hypoxia rep inactive.
Screening CC1(C)Cc2c(C#N)c(N3CCOCC3)nc(Cc3ccccc3)c2CO1 returned FadD28 FP inh inactive, GDH-TPI counter-1 inactive, BioA inh inactive, FBA Mtb inh 35.3, Mtb FBA confirm 64.8 and GDH-TPI counter-2 51.9.
Cc1cccc2c(C(=O)O)c3c(nc12)CCCCC3 was read as FadD28 FP inh inactive, GDH-TPI counter-1 inactive, BioA inh inactive and FBA Mtb inh inactive.
For Cc1cc(OCC(=O)NCC(O)c2ccccc2)c2c3c(c(=O)oc2c1)CCCC3 (stereo not drawn) the results were FadD28 FP inh inactive, GDH-TPI counter-1 inactive, Mtb hypoxia rep inactive, BioA inh inactive and FBA Mtb inh inactive.
`CC=Cc1ccc2n(c1=O)C[C@@H]1[C@@H](CO)[C@H](C(=O)NCCCN3CCOCC3)N(C)[C@H]21` (mixture of isomers) gave BioA inh inactive.
`CN(Cc1cnc2nc(N)nc(N)c2n1)c1ccc(C(=O)N[C@@H](CCC(=O)O)C(=O)O)cc1` gave FadD28 FP inh inactive, GDH-TPI counter-1 inactive, BioA inh inactive, FBA Mtb inh 108.0!, Mtb FBA confirm 119.1 and GDH-TPI counter-2 108.4.
`CCOc1ccc(N(Cc2cc3ccc(C)cc3[nH]c2=O)C(=O)COC)cc1` gave FadD28 FP inh inactive, GDH-TPI counter-1 inactive, BioA inh inactive and FBA Mtb inh inactive.
